{"source": "PubChem BioAssay (NCATS)", "note": "Inconclusive results are not listed. Where a call stands in place of a potency, no number is given. A number with no mark means an inactive call. The source made the active and inactive calls. Calls come from the whole dose curve; as a rule, active = well fitted cell-killing curve with a large enough effect; inconclusive = small, poorly fitted or top-dose-only effect, or effect the other way; inactive = flat fitted curve, though single readings scatter. Potency is the fitted concentration of half-maximal effect."}
{"tested_on": "OV90", "test": "Primary qHTS to identify gynecologic anti-cancer compounds using libraries of approved drugs and bioactive compounds (AID 1345084); note: nearly all actives have a fitted effect of over 55% in size", "details": "Gynecologic cancer cell panel viability, ATPlite luminescence, 48 h; series mostly up to 57.5 µM", "summary_of_the_method": "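Cells, 1,000 per well, plated 16 h, then exposed 48 h at 37 C to compounds. Viability by ATPlite luminescence after 15 min at room temperature.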"}
{"compound": "COCCOc1cnc2ccn([C@H](C)c3nnc4c(F)cc(-c5cnn(C)c5)cn34)c(=O)c2c1", "Potency": "inactive"}
{"compound": "COc1cc(O)cc(/C=C/c2ccc(O[C@@H]3O[C@H](CO)[C@@H](O)[C@H](O)[C@H]3O)cc2)c1", "Potency": "inactive"}
{"compound": "CC(CCC1(O)OC2CC3C4CCC5CC(O[C@@H]6O[C@H](CO)[C@@H](O)[C@H](O)[C@H]6O[C@@H]6O[C@@H](C)[C@H](O)[C@@H](O)[C@H]6O)C(O)CC5(C)C4CCC3(C)C2C1C)CO[C@@H]1O[C@H](CO)[C@@H](O)[C@H](O)[C@H]1O", "note": "(stereo partly drawn)", "activity change, negative = cytotoxicity": "22.7% [at 11.6 µM]"}
{"compound": "CC1=CC(=O)CC(C)(C)[C@@]1(O)CC[C@@H](C)O[C@@H]1O[C@H](CO)[C@@H](O)[C@H](O)[C@H]1O", "Potency": "inactive"}
{"compound": "C=C1[C@@H]2CC[C@@H]3[C@@](CCC4C(C(=O)O)(C(=O)O)C[C@@H](O[C@@H]5O[C@H](CO)[C@@H](O)[C@H](O)[C@H]5OC(=O)CC(C)C)C[C@]43C)(C2)[C@H]1O", "note": "(stereo partly drawn)", "Potency": "inactive"}
{"compound": "C/C=C(\\C)C(=O)O[C@H]1[C@@H](O[C@]2(COC(=O)CC(C)C)O[C@H](COC(=O)C(C)CC)[C@@H](OC(C)=O)[C@@H]2O)O[C@H](COC(C)=O)[C@@H](O)[C@@H]1O", "note": "(stereo partly drawn)", "Potency": "inactive"}
{"compound": "CCn1c(=O)c(-c2ccn[nH]2)cc2c(C)nc(N)nc21", "Potency": "14.1 µM (active)"}
{"compound": "C/C=C/C=C/C(O)=C1\\C(O)=C(C)C(=O)[C@@]2(C)OC(=O)[C@@](C)(NC(=O)/C=C/C(=O)O)[C@@H]12", "Potency": "inactive"}
{"compound": "Cc1nc(Nc2n[nH]c3c2CN(C(=O)NC(CN(C)C)c2ccccc2)C3(C)C)c2sccc2n1", "note": "(stereo not drawn)", "Potency": "3.16 µM (active)"}
{"compound": "C[C@@H]1O[C@@H](O[C@H]2[C@H](O)[C@@H](O)[C@H](O[C@H]3[C@H](O[C@H]4CC[C@@]5(C)C(=CC[C@@H]6C5CC[C@]5(C)[C@@H]7[C@H](C[C@@H]65)O[C@]5(CC[C@@](C)(CO[C@@H]6O[C@H](CO)[C@@H](O)[C@H](O)[C@H]6O)O5)[C@H]7C)C4)O[C@H](CO)[C@@H](O)[C@@H]3O)O[C@@H]2CO)[C@H](O)[C@H](O)[C@H]1O", "note": "(stereo partly drawn)", "activity change, negative = cytotoxicity": "5.27% [at 11.6 µM]"}
{"compound": "O=C(Nc1c(-c2cccs2)nc2ccccn12)c1ccc(Cl)cc1", "Potency": "inactive"}
{"compound": "CC1(C)CC[C@]2(C(=O)O)CC[C@]3(C)C(=CCC4[C@@]5(C)CC[C@H](O[C@@H]6O[C@H](C(=O)O)[C@@H](O[C@@H]7OC[C@@H](O)[C@H](O)[C@H]7O)[C@H](O)[C@H]6O)C(C)(C)C5CC[C@]43C)C2C1O", "note": "(stereo partly drawn)", "Potency": "inactive"}
{"compound": "NCc1ccc(Nc2ncc(F)c(Nc3ccccc3)n2)cc1", "Potency": "inactive"}
{"compound": "NC(=O)c1cccc2cn(-c3ccc(C4CCCNC4)cc3)nc12", "note": "(stereo not drawn)", "Potency": "inactive"}
{"compound": "CN(C)c1nc(NC2CCC(NCCc3ccc(Br)cc3OC(F)(F)F)CC2)nc2ccccc12", "note": "(stereo not drawn)", "Potency": "14.1 µM (active)"}
{"compound": "Cc1c(CN2CCN(C(=O)C(C)O)CC2)sc2c(N3CCOCC3)nc(-c3cnc(N)nc3)nc12", "note": "(stereo not drawn)", "Potency": "1.78 µM (active)"}
{"compound": "CNC(C)C(=O)NC(C(=O)N1CCCC1c1nc(C(=O)c2ccc(F)cc2)cs1)C1CCCCC1", "note": "(stereo not drawn)", "Potency": "inactive"}
{"compound": "CC(=O)NC1=NN(C(C)=O)C(C)(c2ccccc2)S1", "note": "(stereo not drawn)", "Potency": "inactive"}
{"compound": "C=C[C@]1(C)C[C@H](O)[C@@H]2[C@H](OC(=O)[C@@H]2C)C1/C(C)=C/O[C@@H]1O[C@H](CO)[C@@H](O)[C@H](O)[C@H]1O", "note": "(stereo partly drawn)", "Potency": "inactive"}
{"compound": "Cc1cc(C(=O)Nc2cccc(C(=O)Nc3cccc(C(F)(F)F)c3)c2)on1", "Potency": "inactive"}
{"compound": "Cc1nc(NC(=O)N2CCCC2C(N)=O)sc1-c1csc(C(C)(C)C)n1", "note": "(stereo not drawn)", "Potency": "inactive"}
{"compound": "O=C1CCC=CC1(O)C(=O)OCc1ccccc1O[C@@H]1O[C@H](CO)[C@@H](O)[C@H](O)[C@H]1O", "note": "(stereo partly drawn)", "Potency": "inactive"}
{"compound": "CC(C)c1nnc(-c2ccc(-c3ccccc3)nc2)n1-c1cccc2nonc12", "Potency": "inactive"}
{"compound": "O=C(NCc1ccc(F)cc1)C(=O)c1c[nH]c2ccccc12", "Potency": "inactive"}
{"compound": "Nc1nc2c(c(N3CCNCC3)n1)CCC1=C2[C@@H]2CCCC[C@@H]2O1", "Potency": "inactive"}
{"compound": "CC1(C)CCC[C@@]2(C)C1[C@H](OC(=O)/C=C/C=C/C(=O)O)C=C1COC(=O)[C@@]12O", "note": "(stereo partly drawn)", "Potency": "inactive"}
{"compound": "CC(C)(C)OC(=O)N1CCC(OCc2nc(-c3ccncc3)no2)CC1", "Potency": "inactive"}
{"compound": "C[C@@H]1CC[C@]2(C(=O)O[C@@H]3O[C@H](CO)[C@@H](O)[C@H](O)[C@H]3O)CC[C@]3(C)C(=CCC4[C@@]5(C)C[C@@H](O)[C@H](O)[C@](C)(C(=O)O)C5CC[C@]43C)[C@@H]2[C@]1(C)O", "note": "(stereo partly drawn)", "Potency": "inactive"}
{"compound": "COc1cc2nc(N3CCC(N4CCCCC4)CC3)nc(NC3CCCCCC3)c2cc1OC", "Potency": "22.4 µM (active)"}
{"compound": "FC(F)(F)c1cc(-c2ncn(/C=C\\c3nnco3)n2)cc(C(F)(F)F)c1", "Potency": "inactive"}
{"compound": "CCCCNc1ccc(-c2ccc(CN3CCOCC3)cn2)c(NC2CCC(O)CC2)c1", "note": "(stereo not drawn)", "Potency": "inactive"}
{"compound": "CC1(CCOC2OC(CO)C(O)C(O)C2O)CCC23OC2(C1)C(O)CC1C(C)(C(=O)O)CCCC13C", "note": "(stereo not drawn)", "Potency": "inactive"}
{"compound": "CC(C)c1cc2c(c(O)c1O)[C@@]13CCCC(C)(C)[C@@H]1[C@H](OC3=O)C2=O", "Potency": "inactive"}
{"compound": "CC(=O)OC1/C(C)=C/C(=O)C(OC(C)=O)C(C)(C)/C=C/C(C)C(=O)C2(OC(C)=O)CC(C)C(OC(=O)c3ccccc3)C12", "note": "(stereo not drawn)", "Potency": "inactive"}
{"compound": "NC(=O)c1csc(C2OC(CO)C(O)C2O)n1", "note": "(stereo not drawn)", "Potency": "inactive"}
{"compound": "CC(=O)N1CCN(Cc2ccc([C@H](C)Nc3nccc(N4C(=O)OC[C@@H]4C(C)C)n3)cc2)CC1", "Potency": "inactive"}
{"compound": "CC(C)[C@@H](CS(=O)(=O)C(C)C)N1C(=O)[C@@](C)(CC(=O)O)C[C@H](c2cccc(Cl)c2)[C@H]1c1ccc(Cl)cc1", "Potency": "inactive"}
{"compound": "C[C@@H]1O[C@@H](O[C@H]2[C@H](OC(=O)[C@]34CCC(C)(C)C[C@H]3C3=CCC5[C@@]6(C)C[C@H](O)[C@H](O[C@@H]7O[C@H](CO)[C@@H](O)[C@H](O)[C@H]7O)[C@@](C)(CO)C6[C@H](O)C[C@@]5(C)[C@]3(C)CC4)OC[C@H](O)[C@@H]2O)[C@H](O)[C@H](O)[C@H]1O[C@@H]1OC[C@@H](O)[C@H](O[C@@H]2OC[C@](O)(CO)[C@H]2O)[C@H]1O", "note": "(stereo partly drawn)", "activity change, negative = cytotoxicity": "1.6% [at 6.55 µM]"}
